Source: PubChem BioAssay (NCI)
About 83,000 compounds went through this panel and 20% of them were active in at least one assay; those are over-represented in the sample as a whole.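 The endpoint reported here, percent growth, reads 100 for growth as untreated, 0 for no net growth and -100 for all cells dead.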 Values without a mark were called inactive. Activity calls are given as the source filed them. Rule for the calls: active = growth percent below 10; inactive = the rest.

Tests used:
Experiment in all cases: NCI-60 one-dose screen, 48 h (100 = growth as untreated, 0 = no growth, -100 = all killed)
Conditions in all cases: 10 µM unless noted
NCI-H23 lung = tested on: NCI-H23 lung
NCI-H226 lung = tested on: NCI-H226 lung
NCI-H322M lung = tested on: NCI-H322M lung
HOP-62 NSCLC = tested on: HOP-62 NSCLC
NCI-H460 lung = tested on: NCI-H460 lung
HOP-92 NSCLC = tested on: HOP-92 NSCLC
NCI-H522 lung = tested on: NCI-H522 lung
A549/ATCC NSCLC = tested on: A549/ATCC NSCLC
786-0 renal = tested on: 786-0 renal
COLO 205 colon = tested on: COLO 205 colon

SMILES	growth (NCI-H23 lung)	growth (NCI-H226 lung)	growth (NCI-H322M lung)	growth (HOP-62 NSCLC)	growth (NCI-H460 lung)	growth (HOP-92 NSCLC)	growth (NCI-H522 lung)	growth (A549/ATCC NSCLC)	growth (786-0 renal)	growth (COLO 205 colon)
NC1[C@H]2CN(c3cnc(C(=O)Nc4cc(F)cc5cccnc45)cn3)C[C@@H]12 (stereo not given in full)	84.5%	85.1%	6.79% (active)	82.4%	92.1%	24.8%	46.6%	92.1%	75.2%	18.5%
COc1ccc(C2CC(c3cccc(OCCCCOc4cccc(C5=NOC(c6ccc(OC)cc6)C5)c4)c3)=NO2)cc1 (stereo not given)	103%	100%	94.7%	105%	102%	104%	86.4%	88.5%	99.1%	100%
O=C(CCCCCC/C=C\c1csc(Br)n1)NO	95.2%	96.8%	100%	88.9%	85.8%	102%	65.6%	91.9%	104%	95%
O=S(=O)(NCCCNc1nccc(-c2[nH]c(-c3ccccc3)nc2-c2ccc(F)c(O)c2)n1)c1cccc2ccccc12	64.9%	68%	98.2%	76.8%	35.5%	32.6%	64%	52.4%	59.8%	111%
Fc1ccc2nc(-c3cnn4cccnc34)sc2c1	93.3%	83.1%	67.5%	85.1%	88.2%	78.9%	93.5%	81%	101%	102%
Cc1ccc2c(n1)C(=O)C(Cl)=C(Nc1ccc(C(=O)OC(C)(C)C)cc1)C2=O	75.2% [9.25 µM]	85.8% [9.25 µM]	101% [9.25 µM]	106% [9.25 µM]	102% [9.25 µM]	-54.9% [9.25 µM] (active)	-14.1% [9.25 µM] (active)	99.9% [9.25 µM]	-56.4% [9.25 µM] (active)	-46.1% [9.25 µM] (active)
CN1CCN(Cc2ccc(NC(=O)c3cncc(C#Cc4cnc5ccc(O[C@@H]6CCOC6)nn45)c3)cc2C(F)(F)F)CC1	-65.2% (active)	-60.7% (active)	-49.3% (active)	-79.1% (active)	-83.3% (active)	-39.6% (active)	-72% (active)	-76.8% (active)	-87.9% (active)	-77.4% (active)
CCc1cc2c(cc1Cl)nc1c(=O)[nH]c(=O)nc-1n2CCOCC(C)C	67.7%	39.4%	54.9%	100%	49.3%	126%	55.6%	67.1%	70.3%	21.3%
CNC(=O)c1cc(-n2ccc3cc(NC(=O)Nc4ccc(N5CCN(C)CC5)c(C(F)(F)F)c4)ccc32)ccn1	88.6%	96.4%	85.4%	75.6%	60%	71.1%	101%	68.2%	-13.7% (active)	90.8%
O=C(CCCCCCNC(=O)c1csc(Br)n1)NO	47.7%	79%	61.6%	48.2%	34.9%	5.32% (active)	15.7%	34.8%	72.4%	20.9%
CNCCN(C)c1ccc(Nc2cc(NC3CC3)n3ncc(C#N)c3n2)cc1NC(C)=O	-5.36% (active)	10.6%	10.5%	13.4%	8.31% (active)	-9.1% (active)	-35.4% (active)	12%	12.8%	4.36% (active)
CC1=C(C)C(=O)C(Nc2ccc3c(c2)OCO3)=C(Br)C1=O	90%	93%	96.5%	92.9%	100%	-22.9% (active)	96.5%	102%	103%	122%
COc1ccc(NC(=O)CCCCCCNC(=O)C(O)(O)C(F)(F)F)cc1	53.2%	84.1%	66.1%	28.3%	40.2%	28.5%	0.885% (active)	46.3%	52.9%	9.56% (active)
CCCCCC[n+]1ccc(SCC(=O)n2ccc3ccccc32)c2ccccc21	63.8%	79.5%	94%	90.2%	99.5%	81.2%	73.5%	101%	102%	99.4%
COC(=O)c1ccc(NC2=C(Cl)C(=O)c3nc(C)ccc3C2=O)cc1	54.8%	81.3%	101%	96.8%	92.3%	142%	59.6%	94.1%	85.7%	111%
COc1ccc(/C=N/NC(=O)CSc2nc(-c3cnccn3)cc(-c3cccs3)c2C#N)cc1OC	66.6%	47%	91.9%	77.1%	56.2%	37.8%	76.5%	74.8%	53.1%	107%
O=C(CCCCCCNC(=O)C(O)(O)C(F)(F)F)Nc1nc2ccccc2s1	3.62% (active)	25.4%	8.24% (active)	0.982% (active)	8.87% (active)	-5.22% (active)	-35.8% (active)	4.79% (active)	20.3%	-68.5% (active)
O=C(CCCCCCNC(=O)C(O)(O)C(F)(F)F)Nc1ncc(-c2ccc(Br)cc2)s1	-16% (active)	4.5% (active)	12.2%	-6.49% (active)	0.631% (active)	-23.3% (active)	-44.9% (active)	-15.2% (active)	14.9%	-55.9% (active)
CC1=C(C)C(=O)C(Nc2cccc(C(=O)OC(C)(C)C)c2)=CC1=O	28.8%	64.5%	94.5%	78.4%	93.1%	78.8%	82.2%	106%	89.9%	107%
O=C(CSc1nnc(-c2ccc(Cl)cc2)n1-c1ccccc1)Nc1ccc(Cl)cc1	29.1%	16%	41.2%	82.8%	19.4%	-5.1% (active)	39.5%	21.5%	-50.2% (active)	90.2%
Clc1ccc2[nH]cc(-c3nn4cc(-c5ccncc5)nc4s3)c2c1	43.1%	22.7%	49.2%	46.6%	10.1%	33.8%	36.4%	68.6%	69.9%	69.5%
CCOC(=O)c1cnc2c(-c3ccc(Cl)c(Cl)c3)cnn2c1	82%	80.1%	90.8%	69.1%	99.7%	39.9%	66.9%	96.4%	90.8%	76.8%
COc1ccc(C(C)=C(c2ccc(OCCN(C)C)cc2)c2ccc(OCCN(C)C)cc2)cc1	-13.7% (active)	-7.67% (active)	-2.39% (active)	-15.8% (active)	-14.8% (active)	-43.6% (active)	-60.1% (active)	-3.07% (active)	-88.5% (active)	-73% (active)
CN1CC[C@@H]2[C@@]3(C)CC[C@H](O)C(C)(C)[C@@H]3CC[C@@]2(C)[C@]2(C)CC[C@@]3(CO)CCC(C)(C)C[C@@H]3C12 (stereo not given in full)	90.7%	94.4%	98.8%	101%	98.3%	66.8%	98%	86%	80.7%	-2.47% (active)
Cc1ccc2c(n1)C(=O)C(Cl)=C(Nc1cccc(C(=O)OC(C)(C)C)c1)C2=O	73.7%	82.8%	112%	108%	101%	88.8%	60.6%	106%	99.8%	119%
CC(C)(C)c1cc(NC(=O)Nc2ccc(-c3cn4c5c(sc4n3)CCc3cn(CCCN4CCCCC4)cc3-5)cc2)no1	-84.2% (active)	92.6%	-78.8% (active)	-50.3% (active)	-69.1% (active)	75.4%	-55.3% (active)	-79.6% (active)	-98.1% (active)	5.79% (active)
